Here are results for 5 compounds from PubChem BioAssay AID1508601 (ICCB-Longwood Screening Facility, Harvard Medical School, 2020).

Values joined by “and” are separate entries in the source; they are usually repeats but may differ in a detail not shown here. Identical values can stand only once. The whole screen tested about 5,700 compounds, of which about 85 (1%) were called active. Cut-off read from the data, not from the text of the source: active = p53-positive nuclei above about 36% (passing the limit was not always enough); inactive = the rest. Shown is part of a subset that was picked to be rich in actives.

A short description of experiment [1]: p53 stabilisation in HPV-positive human cells, imaging, p53-positive nuclei imaging, 24 h, 48 h (AID 1508601). Particulars: 24/48 h.
Experiment [2] addresses Cellular tumor antigen p53 (Homo sapiens) (UniProt P04637). The experiment is described as above. Particulars: 24/48 h, stronger effect = higher value.
Where [3] appears, read: measured here: cell number at 24 h, Library stock concentration: 3.33 mM.
Where [4] appears, read: measured here: cell number at 48 h, Library stock concentration: 3.33 mM.
Where [5] appears, read: Library stock concentration: 3.33 mM.
[6] abbreviates: measured here: p53 positive nuclei at 24 h, Library stock concentration: 3.33 mM.
[7] abbreviates: measured here: cell number at 24 h, Library stock concentration: 46 uM.
Setting [8] is: measured here: cell number at 24 h, Library stock concentration: 278 uM.
The mark [9] stands for this setting: measured here: cell number at 24 h, Library stock concentration: 1.67 mM.
[10] abbreviates: measured here: cell number at 24 h, Library stock concentration: 10 mM.
Where [11] appears, read: measured here: cell number at 48 h, Library stock concentration: 46 uM.
Setting [12] is: measured here: cell number at 48 h, Library stock concentration: 278 uM.
Setting [13] is: measured here: cell number at 48 h, Library stock concentration: 1.67 mM.
Where [14] appears, read: measured here: cell number at 48 h, Library stock concentration: 10 mM.
Where [15] appears, read: Library stock concentration: 46 uM.
[16] abbreviates: Library stock concentration: 278 uM.
The mark [17] stands for this setting: Library stock concentration: 1.67 mM.
Where [18] appears, read: Library stock concentration: 10 mM.
[19] abbreviates: measured here: p53 positive nuclei at 24 h, Library stock concentration: 46 uM.
Where [20] appears, read: measured here: p53 positive nuclei at 24 h, Library stock concentration: 278 uM.
[21] abbreviates: measured here: p53 positive nuclei at 24 h, Library stock concentration: 1.67 mM.
[22] abbreviates: measured here: p53 positive nuclei at 24 h, Library stock concentration: 10 mM.
[23] abbreviates: measured here: cell number at 24 h, Library stock concentration: 80 uM.
Where [24] appears, read: measured here: cell number at 24 h, Library stock concentration: 400 uM.
Where [25] appears, read: measured here: cell number at 24 h, Library stock concentration: 2 mM.
[26] abbreviates: measured here: cell number at 48 h, Library stock concentration: 80 uM.
Setting [27] is: measured here: cell number at 48 h, Library stock concentration: 400 uM.
Where [28] appears, read: measured here: cell number at 48 h, Library stock concentration: 2 mM.
Where [29] appears, read: Library stock concentration: 80 uM.
Setting [30] is: Library stock concentration: 400 uM.
Setting [31] is: Library stock concentration: 2 mM.
[32] abbreviates: measured here: p53 positive nuclei at 24 h, Library stock concentration: 80 uM.
The mark [33] stands for this setting: measured here: p53 positive nuclei at 24 h, Library stock concentration: 400 uM.
The mark [34] stands for this setting: measured here: p53 positive nuclei at 24 h, Library stock concentration: 2 mM.

Sequence of Cellular tumor antigen p53 (Homo sapiens) (P04637 whole entry, looked up): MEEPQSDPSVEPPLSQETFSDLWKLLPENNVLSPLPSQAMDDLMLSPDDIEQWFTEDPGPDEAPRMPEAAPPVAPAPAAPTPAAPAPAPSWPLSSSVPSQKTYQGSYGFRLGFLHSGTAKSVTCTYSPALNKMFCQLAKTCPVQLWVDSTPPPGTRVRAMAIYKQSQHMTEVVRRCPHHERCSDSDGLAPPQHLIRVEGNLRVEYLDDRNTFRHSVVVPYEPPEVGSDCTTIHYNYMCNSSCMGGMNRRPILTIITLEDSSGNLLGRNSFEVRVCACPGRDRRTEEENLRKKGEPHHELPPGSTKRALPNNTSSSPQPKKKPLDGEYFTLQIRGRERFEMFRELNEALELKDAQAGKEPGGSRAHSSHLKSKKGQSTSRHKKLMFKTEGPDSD

On to `O=C(NN=Cc1ccc(O)c(O)c1)c1cc2ccccc2cc1O`, for which the nuclei count, normalised turned out to be 108% in experiment [1] (setting [3]) and 99.5% in experiment [1] (setting [4]). The p53-positive nuclei, normalised was 0.0529% (inactive) in experiment [2] (setting [5]) and -0.25% in experiment [2] (setting [6]).

As for `CCOC(=O)NC1CCC2C(C1)CC1C(=O)OC(C)C1C2C=Cc1ccc(-c2cccc(F)c2)cn1` (stereo unspecified), the nuclei count, normalised in experiment [1] (setting [7]) came out at 115%; in experiment [1] (setting [8]), 108%; in experiment [1] (setting [9]), 101%; in experiment [1] (setting [10]) it was 105%; in experiment [1] (setting [11]) it was 117%; in experiment [1] (setting [12]), 109%. The nuclei count, normalised in experiment [1] (setting [13]) and in experiment [1] (setting [14]) was 107% throughout. Also, the p53-positive nuclei, normalised in experiment [2] (setting [15]) was -0.0807% (inactive); in experiment [2] (setting [16]) it was -0.17% (inactive); in experiment [2] (setting [17]), 0.0724% (inactive); in experiment [2] (setting [18]) it was -0.166% (inactive); in experiment [2] (setting [19]), -0.0891%; in experiment [2] (setting [20]), -0.151%. The p53-positive nuclei, normalised in experiment [2] (setting [21]) is -0.079%; in experiment [2] (setting [22]), 0.188%.

Regarding `Cc1ccc(NC(=O)c2ccc(CN3CCN(C)CC3)cc2)cc1Nc1nccc(-c2cccnc2)n1`, the nuclei count, normalised in experiment [1] (setting [23]) is 114%; in experiment [1] (setting [24]), 85.7%; in experiment [1] (setting [25]), 91%; in experiment [1] (setting [3]), 99% and 103%; in experiment [1] (setting [10]), 87.2%; in experiment [1] (setting [26]) it was 112%. Also, the nuclei count, normalised was 84.9% in experiment [1] (setting [27]); 92.2% in experiment [1] (setting [28]); 99.2% and 104% in experiment [1] (setting [4]); 87.9% in experiment [1] (setting [14]). Moreover, the p53-positive nuclei, normalised in experiment [2] (setting [29]) is 0.0518% (inactive); in experiment [2] (setting [30]) it was 0.00427% (inactive); in experiment [2] (setting [31]) it was -0.0247% (inactive); in experiment [2] (setting [5]) it was -0.686% (inactive) and -0.212% (inactive); in experiment [2] (setting [18]), -0.182% (inactive); in experiment [2] (setting [32]), 0.0696%. In addition, the p53-positive nuclei, normalised is 0.334% in experiment [2] (setting [33]); 0.0437% in experiment [2] (setting [34]); -0.375% and -0.356% in experiment [2] (setting [6]); -0.0433% in experiment [2] (setting [22]).

With `Nc1ccccc1NC(=O)c1ccc(CNc2nccc(-c3cccnc3)n2)cc1`, the nuclei count, normalised in experiment [1] (setting [23]) worked out at 128%; in experiment [1] (setting [24]) it was 124%; in experiment [1] (setting [25]), 125%; in experiment [1] (setting [3]), 42.1%; in experiment [1] (setting [10]), 49.9%; in experiment [1] (setting [26]) it was 109%. In addition, the nuclei count, normalised in experiment [1] (setting [27]) was determined as 107%; in experiment [1] (setting [28]), 98.1%; in experiment [1] (setting [4]), 30.1%; in experiment [1] (setting [14]), 29.3%. Also, the p53-positive nuclei, normalised in experiment [2] (setting [29]) was 8% (inactive); in experiment [2] (setting [30]) it was 0.396% (inactive); in experiment [2] (setting [31]), 1.82% (inactive); in experiment [2] (setting [5]), 23.5% (inactive); in experiment [2] (setting [18]) it was 83.5% (active); in experiment [2] (setting [32]), 4.97%. The p53-positive nuclei, normalised in experiment [2] (setting [33]) turned out to be 0.046%; in experiment [2] (setting [34]) it was 0.551%; in experiment [2] (setting [6]), 10.3%; in experiment [2] (setting [22]), 87.6%.

Take `Nc1ccccc1NC(=O)c1ccc(CNC(=O)OCc2cccnc2)cc1`: the nuclei count, normalised in experiment [1] (setting [7]) was found to be 96%; in experiment [1] (setting [23]), 114%; in experiment [1] (setting [8]), 104%; in experiment [1] (setting [24]), 118%; in experiment [1] (setting [9]), 107%; in experiment [1] (setting [25]) it was 124%. The nuclei count, normalised in experiment [1] (setting [3]) is 104%; in experiment [1] (setting [10]), 90.8% and 96%; in experiment [1] (measured here: cell number at 24 h, concentration not given here), 107%; in experiment [1] (setting [11]) it was 96.3%; in experiment [1] (setting [26]), 103%; in experiment [1] (setting [12]), 103%. Further, the nuclei count, normalised in experiment [1] (setting [27]) was 100%; in experiment [1] (setting [13]) it was 95.3%; in experiment [1] (setting [28]), 101%; in experiment [1] (setting [4]), 88.9%; in experiment [1] (setting [14]) it was 58% and 57.5%; in experiment [1] (measured here: cell number at 48 h, concentration not given here), 103%. For the same compound, the p53-positive nuclei, normalised was -0.0533% (inactive) in experiment [2] (setting [15]); -0.489% (inactive) in experiment [2] (setting [29]); -0.145% (inactive) in experiment [2] (setting [16]); -0.1% (inactive) in experiment [2] (setting [30]); 3.54% (inactive) in experiment [2] (setting [17]); 0.00969% (inactive) in experiment [2] (setting [31]). The p53-positive nuclei, normalised in experiment [2] (setting [5]) was 0.482% (inactive); in experiment [2] (setting [18]) it was 17.1% (inactive) and 14.2% (inactive); in experiment [2] (concentration not given here), 0.78% (inactive); in experiment [2] (setting [19]), 0.084%; in experiment [2] (setting [32]), -0.0702%; in experiment [2] (setting [20]) it was -0.207%. Also, the p53-positive nuclei, normalised in experiment [2] (setting [33]) is 0.0634%; in experiment [2] (setting [21]), 5.23%; in experiment [2] (setting [34]), 0.00201%; in experiment [2] (setting [6]), 0.899%; in experiment [2] (setting [22]), 34.2% and 14.9%; in experiment [2] (measured here: p53 positive nuclei at 24 h, concentration not given here), 0.224%.
